# Assay outcomes as filed in PubChem BioAssay.
# CYP2C19 inhib – blockers of cytochrome P450 2C19 activity – biochemical, luminescence, ADME assay, primary screen; CYP2C19 Supersomes, luciferin-H EGE luminescence, 30 min; P33261; 96,000 tested, 21% active; inhibition, % at 5 µM;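 active = CYP2C19 inhibition above a set limit at 5 µM in the primary screen, cut at about 50% in these data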;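 also: plate controls were negative control wells for no effect and 2.5 mM tranylcypromine positive control for full effect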
# Target sequence (P33261 whole entry, looked up): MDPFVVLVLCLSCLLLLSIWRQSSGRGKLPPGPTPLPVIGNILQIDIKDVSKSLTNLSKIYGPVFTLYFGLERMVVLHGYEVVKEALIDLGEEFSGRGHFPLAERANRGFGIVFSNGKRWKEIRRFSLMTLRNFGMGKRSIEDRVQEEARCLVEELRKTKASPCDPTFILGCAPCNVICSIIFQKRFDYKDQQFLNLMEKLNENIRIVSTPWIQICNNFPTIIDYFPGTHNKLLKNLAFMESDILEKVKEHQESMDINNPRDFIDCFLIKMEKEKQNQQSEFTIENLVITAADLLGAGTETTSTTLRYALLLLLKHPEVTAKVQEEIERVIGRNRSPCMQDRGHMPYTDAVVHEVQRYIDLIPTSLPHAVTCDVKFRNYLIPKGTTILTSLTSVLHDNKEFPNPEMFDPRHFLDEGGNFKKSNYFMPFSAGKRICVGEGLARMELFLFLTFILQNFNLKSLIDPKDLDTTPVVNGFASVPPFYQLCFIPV
# CYP2C9 act – human CYP2C9 activators, primary screen, biochemical, luminescence; AID 1024, 2008; 96,000 tested, 1.4% active; recombinant CYP2C9, luciferin-H conversion; hits give high values; factor 1 = untreated enzyme, 0 = blocked; activation factor at 5 µM;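 active = activation factor of 2 or more for CYP2C9 at a 5 µM dose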;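 also: 0 = sulfaphenazole-blocked wells and 1 = vehicle-only wells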
# CYP2C19 act – human CYP2C19 activators, primary screen, biochemical, luminescence | Cytochrome P450 2C19 (Homo sapiens), P33261 | recombinant CYP2C19, luciferin-H EGE luminescence; hits give high values; 0 = fully inhibited enzyme, 1 = untreated enzyme | activation factor at 5 µM | 96,000 tested, under 10 active;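 active = activation factor of at least 2 at 5 µM in the primary screen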;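 also: 0 = wells with 2.5 mM tranylcypromine and 1 = vehicle-only wells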
# PostGolgi ctrl – growth inhibition of yeast control strain, primary screen, counter-screen for post-Golgi transport modulator project; inhibition, % at 10 µM; 98,000 tested, 5% active; efflux-deficient yeast background strain, growth absorbance A615, 16 h
# CYP2C9 inh – blockers of cytochrome P450 2C9 activity – biochemical, luminescence, ADME assay, primary screen | P11712 | AID 777, 2007 | inhibition, % at 5 µM | 96,000 tested, 20% active | CYP2C9 Supersomes, luciferin-H conversion;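 active = blocking of liver enzyme CYP2C9 beyond about 50% at 5 µM, limit read from the data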
# PostGolgi yeast – phenotypic screen on post-Golgi transport, primary screen; post-Golgi transport phenotypic cell assay; inhibition, % at 10 µM; 98,000 tested, 0.9% active; AID 739, 2007;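 also: yeast cells grown in 1536-well plates; yeast grown about 18 h at 30C before absorbance read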
# An asterisk follows results filed as active; / = no result given. Shown are actives, neighbours in structure and some others; about 32% of the full set was active somewhere. Rule as the data show it, unless noted: active = inhibition above about 30%; inactive = the rest.
SMILES,CYP2C19 inhib,CYP2C9 act,CYP2C19 act,PostGolgi ctrl,CYP2C9 inh,PostGolgi yeast
CSc1ncccc1-c1nc2ccccc2[nH]1,-8,0.9,1.1,16,13,8
CN(C)S(=O)(=O)c1ccc2oc(SCC(N)=O)nc2c1,-17,1,1.2,4,-1,-4
O=C(CSCc1c(Cl)cccc1Cl)NCC1CCCO1 (stereo unspecified),7,1.5,0.9,-2,-54,-2
COc1ccccc1NC(=O)CN(C)S(=O)(=O)c1ccc2c(c1)CCC(=O)N2,30,1,0.7,-3,1,-6
Cc1ccc2c(c1)N(Cc1ccncc1)C(=O)C(C)O2 (stereo unspecified),81*,0.1,0.2,-12,89*,0
CCc1nnc(NC(=O)c2ccc(-c3cccc(C(F)(F)F)c3)o2)s1,34,0.9,0.7,13,7,5
COc1cc2c(cc1OC)CN(S(=O)(=O)c1ccc3c(c1)OCCO3)CC2,95*,0.7,0.1,23,32,-1
O=C(Nc1nnc(C(F)(F)F)s1)c1ccc(N2C(=O)C3C4C=CC(C4)C3C2=O)cc1 (stereo unspecified),-9,0.7,1.1,13,30,-3
O=C(COc1ccccc1)NCC(=O)Nc1ccc(S(=O)(=O)NCc2ccco2)cc1,-8,0.4,1.1,-2,57*,5
COC(=O)c1ccccc1S(=O)(=O)Nc1ccc2cn[nH]c2c1,89*,0.2,0.1,11,80*,19
O=C(CN1CCN(c2ccccc2)CC1)N1CCN(c2ccccc2)CC1,26,0.6,0.7,22,38,9
O=C(CN1C(=O)COc2ccccc21)N(Cc1ccccc1)Cc1ccccn1,10,0.9,0.9,5,12,7
COc1ccc(CN(CCCN2CCOCC2)S(=O)(=O)N(C)C)cc1OC,9,1,0.9,6,3,-5
O=C(CNCCC1=CCCCC1)Nc1ccccc1N1CCCCC1,93*,0.1,0.1,27,86*,2
C=CCN1C(=O)CSC1=Nc1cccc(O)c1,4,1,1,-4,2,-4
CCCCCCOC(=O)Sc1nc2ccccc2o1,52*,0.3,0.5,9,65*,34*
N#CC1=C2SCC(O)(c3ccccc3)N2C(=O)CC1c1cccs1 (stereo unspecified),82*,0,0.2,13,99*,-1
COc1ccc(OC)c(S(=O)(=O)N(C)CC(=O)Nc2ccc3c(c2)OCCO3)c1,27,0.2,0.7,12,75*,3
CCCn1c(NC(=O)c2ccccc2)nc2ccccc21,3,1.2,1,39*,-22,-1
CC1Cc2ccccc2C(=O)N1 (stereo unspecified),-9,1.1,1.1,-1,-8,11
CCOC(=O)Cc1csc(N/N=C\c2cccc(Br)c2)n1,-12,1.2,1.1,3,-17,17
O=C1CC(c2ccco2)Cc2nc(N3CCc4ccccc4C3)ncc21 (stereo unspecified),95*,0,0.1,42*,98*,-3
CN(C)c1ccc(CNCCC2(O)CCOC(C)(C)C2)cc1 (stereo unspecified),53*,1,0.5,0,4,4
Cc1cc(C)n(CC(O)Cn2c3ccccc3c3ccccc32)n1 (stereo unspecified),82*,0.4,0.2,19,61*,-2
Cc1cc(=O)oc(C)c1C(=O)NCCc1ccc(F)cc1,-2,1,1,2,-5,-8
SMILES,CYP2C19 inhib,CYP2C9 act,CYP2C19 act,PostGolgi ctrl,CYP2C9 inh,PostGolgi yeast
O=C(CSc1ccccc1)Nc1ccc(N2CCOCC2)cc1,18,0.8,0.8,4,20,0
COc1ccc(C2C3=C(CC(C)(C)CC3=O)Oc3ncn(Cc4ccco4)c(=N)c32)cc1 (stereo unspecified),-7,1,1.1,4,5,7
COc1cc(NC(=O)CN2CCN(Cc3ccc4c(c3)OCO4)CC2)cc(OC)c1,49,0.5,0.5,16,47,-4
COc1ccc(S(=O)(=O)NNC(=O)c2cc3cc4ccccc4nc3s2)cc1,-13,1.1,1.1,-11,-8,9
O=C(CCSc1ccc(Cl)cc1)NC12CC3CC(CC(C3)C1)C2,35,0.6,0.6,43*,37,9
CCOC(=O)C1=C(C)NC(=O)NC1c1ccc(N(CC)CC)cc1 (stereo unspecified),17,0.5,0.8,28,52*,1
CCOC(=O)Cc1csc(SCC(=O)Nc2cccc(Cl)c2)n1,32,0.3,0.7,4,66*,-1
Cc1c(C(=O)N2CCCCC2)nnn1-c1nonc1N,40,1,0.6,0,-5,-9
CCC(=O)OC1CSc2nc3ccccc3n2C1 (stereo unspecified),40,0.8,0.6,9,17,-12
Cc1nn(Cc2ccc([N+](=O)[O-])cc2)c(=O)n1-c1ccc(F)cc1,46,0.1,0.5,11,86*,-14
Cn1ccs/c1=N\S(=O)(=O)c1ccc(Br)cc1,37,2.4*,0.6,3,-141,-7
COc1ccccc1NC(=O)CSc1nnnn1C,3,0.9,1,-2,6,-3
C=CCSc1nc(O)c(CC)c(=O)n1C(C)CC (stereo unspecified),63*,0.7,0.4,7,31,-2
CN(C)c1ccnc(SCc2ccccc2Cl)c1C#N,70*,1,0.3,17,-4,6
NCC(O)COCCC12CC3CC(CC(C3)C1)C2 (stereo unspecified),88*,0.7,0.1,-3,25,3
NC(=O)C1CCN(C(=O)CN2C(=O)c3ccccc3S2(=O)=O)CC1,-12,1.2,1.1,2,-20,4
COc1cc(/C=N\n2cnnc2)ccc1OCC(=O)Nc1ccc(C)cc1,16,0.6,0.8,18,44,-4
COCCOC(=O)C1=C(N)OC2=C(C(=O)CC(C)(C)C2)C1c1cccnc1 (stereo unspecified),27,0.8,0.7,16,16,-5
COc1ccc(-c2nnc(SCC(=O)N3CCC(Cc4ccccc4)CC3)o2)cc1OC,93*,0.4,0.1,-3,65*,-7
CCC(C)NC(=O)Cn1nc([N+](=O)[O-])c(Cl)c1C (stereo unspecified),26,1.1,0.7,-2,-14,4
CCn1c(-c2ccccc2)c[nH]c1=S,58*,0.7,0.4,6,31,-1
O=C(NCc1ccccc1Cl)C1CCN(C(=O)c2sccc2-n2cccc2)CC1,61*,0.8,0.4,7,25,-2
